{
  "source": "PubChem BioAssay",
  "data": [
    {"assay": "probe aEGFR binding to arrayed compounds – biochemical, biotinylated probe, 635/667 nm fluorescence, primary screen (AID 1097);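 further: probe is a biotinylated anti-EGFR antibody binding compounds printed on slides; score combines fluorescence near 667 nm and signal to noise of each spot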", "details": "small-molecule microarray, higher = more signal", "values": [
      {"compound": "[N-]=[N+]=NCc1ccccc1C[C@@]1(C(=O)NCCN2CCOCC2)N=C(c2ccc(OCCCO)cc2)O[C@@H]1c1ccccc1CN=[N+]=[N-]", "composite z-score": 0.177},
      {"compound": "C[C@]12C(=O)N(CCCO)[C@@H]3C(=O)N(c4ccc(Cl)cc4)CC=CC31O[C@@H]1/C=C\\CCCOC(=O)C12", "note": "(stereo partly specified)", "composite z-score": -0.261},
      {"compound": "CCCCC(O)C1C=CC2C(=O)N(Cc3ccccc3)C(=O)C2N1n1cnnc1", "note": "(stereo unspecified)", "composite z-score": 0.035},
      {"compound": "Cc1ccccc1C(O)C1C=CC2C(=O)N(C)C(=O)C2N1Nc1ccc([N+](=O)[O-])cc1[N+](=O)[O-]", "note": "(stereo unspecified)", "composite z-score": 0.0801},
      {"compound": "COCCOC(=O)N1C(=O)[C@@]2(c3cc(C#Cc4ccc(OC)cc4)ccc31)[C@H](C(=O)N1CCc3cc(OC)c(OC)cc3C1)[C@H]1C(=O)O[C@H](c3ccccc3)[C@H](c3ccccc3)N1[C@@H]2c1ccc(OCCO)cc1", "composite z-score": 0.0343},
      {"compound": "O=c1c2ccc(Br)cc2nc(-c2ccccc2)n1Cc1cccc(O)c1", "composite z-score": -0.0721},
      {"compound": "Cc1ccc(S[C@]2(C(=O)NCCN3CCOCC3)CC(=O)N(C3Cc4ccccc4C3)[C@@H]2c2ccc(CO)cc2)cc1", "composite z-score": -0.222},
      {"compound": "C=CC[C@@]1(C(=O)NCCN2CCOCC2)N=C(c2ccc(OCCCO)cc2)O[C@@H]1c1ccccc1", "composite z-score": 0.0149},
      {"compound": "C[C@H]1NC(=O)C([C@@H](C)OCc2ccccc2)NC(=O)[C@@]23C(=O)N[C@@H](Cc4ccccc4)C2[C@H](C)[C@@]2(C)O[C@H]2C3/C=C/CC/C=C/CNC1=O", "note": "(stereo partly specified)", "composite z-score": 0.0143},
      {"compound": "C/C=C/[C@@H](CCn1cc([C@H](O)c2ccccc2)nn1)[Si](C)(C)c1ccc(OC)cc1", "composite z-score": -0.298},
      {"compound": "CCCC=C(CCC)[C@@H](NC(=O)Cc1ccccc1)c1ccc(C(=O)OC)cc1", "composite z-score": 0.577},
      {"compound": "C=C(COC)/C(=C/C[C@@H](OC(=O)c1ccncc1)c1cccc(OCCO)c1)c1cc(C(=O)OC)ccc1OC", "composite z-score": -0.0022},
      {"compound": "COc1cc(NN2C(C(O)c3ccc(I)cc3)C=CC3C(=O)N(C)C(=O)C32)cc(OC)c1OC", "note": "(stereo unspecified)", "composite z-score": 0.113},
      {"compound": "COCCCNC(=O)[C@@]1(Cc2ccccc2CN=[N+]=[N-])N=C(c2ccc(OCCCO)cc2)O[C@H]1c1ccccc1N=[N+]=[N-]", "composite z-score": 0.525},
      {"compound": "O=C(CS)NCCCCCNC(=O)[C@@H]1C[C@@H]2C(=O)N3CCC[C@H]3C(=O)N2[C@@H]1c1ccc(O)cc1", "composite z-score": -0.118},
      {"compound": "Cc1cc(C)c(C(O)C2C=CC3C(=O)N(c4ccccc4)C(=O)C3N2Nc2ccc([N+](=O)[O-])cc2)c(C)c1", "note": "(stereo unspecified)", "composite z-score": 0.0225},
      {"compound": "C=C[C@H](C)[C@H](OC(=O)Nc1ccc(SC)cc1)c1ccc(O)c2ccccc12", "composite z-score": -0.305},
      {"compound": "COC(=O)C(CC#Cc1ccc2c(c1)[C@]1(C(=O)N2)[C@H](C(=O)N2CCc3cc(OC)c(OC)cc3C2)[C@H]2C(=O)O[C@H](c3ccccc3)[C@H](c3ccccc3)N2[C@@H]1c1ccc(OCCO)cc1)C(=O)OC", "composite z-score": 0.174},
      {"compound": "COC(=O)[C@@]1(Cc2ccc(OC)cc2)[C@H]2c3cc(C(=O)N4CCCC4)n(CCc4ccc(O)c(OC)c4)c3C[C@H]2CN1C(=O)c1ccccc1", "composite z-score": 0.0055},
      {"compound": "O=C1N(CCS(=O)(=O)c2ccccc2)Cc2ccccc2C[C@@]12COC(c1ccc(OCCCO)cc1)=N2", "composite z-score": 0.285},
      {"compound": "CC(C)C[C@H]1NC(=O)[C@H](C)NC(=O)[C@@]23C(=O)N[C@@H](Cc4ccccc4)C2[C@H](C)[C@@]2(C)O[C@H]2C3/C=C/C/C=C\\CNC1=O", "note": "(stereo partly specified)", "composite z-score": -0.158},
      {"compound": "COc1ccc([Si](C)(C)[C@H]2[C@H](CC(=O)N3CCC[C@H]3CO)O[C@@]3(C(=O)N(Cc4ccc(N5C(=O)c6cccc7cccc5c67)cc4)c4ccccc43)[C@@H]2C)cc1", "composite z-score": 0.0333},
      {"compound": "COc1cccc(C)c1NC(=O)O[C@H]1[C@H](OC(=O)Nc2ccccc2)[C@H](OC(=O)Nc2ccccc2)[C@@H](OC)O[C@@H]1CO", "composite z-score": -0.125},
      {"compound": "C=CCC(OC(C)=O)[C@@H]1[C@@H](N(Cc2ccc(-c3ccccc3)cc2)C(=O)c2cccc3ccccc23)c2cc(OCCCO)ccc2N1C(=O)c1ccc2ccccc2n1", "note": "(stereo partly specified)", "composite z-score": 0.045},
      {"compound": "O=C1O[C@H](c2ccccc2)[C@H](c2ccccc2)N2[C@H]1[C@@H](C(=O)N1CCN(c3ncccn3)CC1)[C@]1(C(=O)Nc3ccc(C#CCCO)cc31)[C@H]2c1ccc(OCCO)cc1", "composite z-score": 0.155},
      {"compound": "COC(=O)[C@@]1(Cc2ccccc2N=[N+]=[N-])N=C(c2ccc(OCCCO)cc2)O[C@H]1c1ccccc1", "composite z-score": -0.115}
    ]}
  ]
}
